Structures can show the parent of a compound that is named as a salt.
tested on: Danio rerio larvae Tg(actc1b:ZsGreen-LC3), 3 dpf; assay: LC3 puncta relative area vs vehicle, without NH4Cl (log2 fold change); higher = more autophagosomes; conditions: 10 µM; treatment time 16 h; NH4Cl: none
Method: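 Transgenic Tg(actc1b:ZsGreen-map1lc3) zebrafish larvae (2 dpf) were treated for 16 h with Tocris library compounds at 10 µM (n = 12 larvae per compound). Skeletal-muscle LC3 puncta area relative to body area was measured by high-content confocal imaging before and after 4 h of 100 mM NH4Cl (autophagic flux), normalised to vehicle (DMSO), and reported as log2 fold change.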

| Compound | LC3 puncta (log2) |
| --- | --- |
| CO[C@]12C[C@@H](COC(=O)c3cncc(Br)c3)CN(C)[C@@H]1Cc1cn(C)c3cccc2c13 [Nicergoline] | 0.51 |
| O=c1[nH]oc2c1CCNC2 [THIP hydrochloride] | 0.233 |
| CC(N)Cc1cnc[nH]1 (configuration not stated) | 0.372 |
| CC(CN)CC(=O)O (configuration not stated) [3-Methyl-GABA] | 0.26 |
| Cc1cc(C)cc(C(=O)OC2C[C@H]3CC[C@@H](C2)N3C)c1 (some centres not stated) [Tropanyl-3,5-dimethylbenzoate] | 0.0365 |
| Clc1cccc(SC2CCNCC2)n1 [Anpirtoline hydrochloride] | 0.143 |
| N[C@@]1(C(=O)O)CC[C@@H](C(=O)O)C1 | 0.259 |
| O=C(CCCN1CCC2(CC1)C(=O)N(Cc1cccc(F)c1)CN2c1ccccc1)c1ccc(F)cc1 [3'-Fluorobenzylspiperone maleate] | 0.503 |
| CN1C(=O)CCS(=O)(=O)C1c1ccc(Cl)cc1 (configuration not stated) [Chlormezanone] | -0.0101 |
| S=C=Nc1cccc(C2(N3CCCCC3)CCCCC2)c1 [Metaphit] | 0.663 |
| O=C1NCN(c2ccccc2)C12CCN(CC1COc3ccccc3O1)CC2 (configuration not stated) [Spiroxatrine] | 0.423 |
| C=C(C)[C@H]1CN[C@H](C(=O)O)[C@H]1CC(=O)O [Kainic acid] | 0.377 |
| c1ccc2c(c1)OCC(C1=NCCN1)O2 (configuration not stated) [Idazoxan hydrochloride] | 0.411 |
| C[C@H](N)Cc1cnc[nH]1 | 0.17 |
| NCC(CS(=O)(=O)O)c1ccc(Cl)cc1 (configuration not stated) [Saclofen] | -0.022 |
| CN1[C@@H]2CC[C@H]1C[C@@H](OC(=O)c1cc(Cl)cc(Cl)c1)C2 | 0.263 |
| Oc1ccc2c3c1O[C@H]1c4c(c5ccccc5n4Cc4ccccc4)C[C@@]4(O)C(C2)N(CC2CC2)CC[C@]314 [N-Benzylnaltrindole hydrochloride] | 0.458 |
| C(=C\c1ccccc1)/CN1CCN(CCOC(c2ccccc2)c2ccccc2)CC1 | 0.421 |
| N[C@@H](Cn1oc(=O)[nH]c1=O)C(=O)O [L-Quisqualic acid] | 0.387 |
| Cc1onc(O)c1CC(N)C(=O)O (racemic) | -0.391 |
| CC(C)[C@@]1(NC(=O)[C@@H]2C[C@@H]3c4cccc5[nH]cc(c45)C[C@H]3N(C)C2)O[C@@]2(O)[C@@H]3CCCN3C(=O)[C@H](Cc3ccccc3)N2C1=O [Dihydroergocristine mesylate] | -0.412 |
| COC(=O)[C@@H](N)CCCNC(=N)N[N+](=O)[O-] [L-NAME hydrochloride] | -0.0167 |
| CCCN(CCC)C1CCc2ccc(O)cc2C1 (configuration not stated) [7-Hydroxy-DPAT hydrobromide] | -0.0217 |
| CN(C(=O)Cc1ccc(Cl)c(Cl)c1)[C@H](CN1CCCC1)c1ccccc1 [ICI 199,441 hydrochloride] | 0.0954 |
| c1ccc2nc(N3CCNCC3)ccc2c1 [Quipazine dimaleate] | 0.115 |
| Cn1cnc(CCN)c1 [N?-Methylhistamine dihydrochloride] | 0.287 |
| CCCCCCC[n+]1ccc(-c2cc[n+](CCCCCCC)cc2)cc1 [DHBP dibromide] | 0.00945 |

Source: the supplement of paper PMC12532568
